The values that follow come from the supplement of paper PMC6555819.

What all share (assay): PBM binding z-score (relative to random genomic background probes); higher = stronger binding; sequences stand for … in GC…GCGATTGACAGCGTAGAATGAAGG
Assay [1] has as its system RARb homodimer (NR concentration 270 nM). The procedure, abridged:
(§1)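 Binding buffer was PBS pH 7.4 with 2% milk, 0.02% Triton X-100, 1 mM DTT, 0.2 mg/mL BSA and 0.4 mg/ml salmon testes DNA. In it, ligand-free nuclear receptor dimers were incubated 1 h on custom Agilent 4×180K protein-binding microarrays carrying double-stranded probes. Antibodies against each partner (one per run) detected binding, and z-scores were calculated against random background probes after regression normalization of scanned fluorescence.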

For assay [2], the system named is RARg:RXRa (NR concentration 270 nM, RXRa partner concentration 90 nM). The gist of the method:
as §1

Assay [3] has as its system RARg homodimer (NR concentration 270 nM). The procedure, abridged:
as §1

Assay [4] has as its system RXRa DBDmut IVT, anti-RXR (DBD mutation: RXRa K156A/R161A, NR concentration 90 nM). The gist of the method: as §1
Assay [5] concerns RXRa homodimer (NR concentration 180 nM). The procedure, abridged: as §1
Assay [6] deals with THRa:RXRa (NR concentration 90 nM, RXRa partner concentration 90 nM). The gist of the method: as §1
The subject of assay [7] is THRa homodimer (NR concentration 90 nM). The gist of the method:
as §1

The test system of assay [8] is VDR homodimer (NR concentration 270 nM). The gist of the method: as §1

For the sequence TCTAGCAGGCCAGAGGGTCACGCAAGAGGTACGG, the PBM binding z-score in assay [1] is 3.37; in assay [2], 3.78; in assay [3], 3.41; in assay [4], -0.273; in assay [5] it was 4.06; in assay [6], 2.33. The values for the PBM binding z-score in assay [7] and in assay [8] were -0.0703 and 0.674, respectively.
Regarding TCTATTAGTTGATTAGGGCCACCGAAACAGCGGA, the PBM binding z-score in assay [1] worked out at 0.67; in assay [2] it was 0.31; in assay [3] it was 0.582; in assay [4] it was 1.19; in assay [5], 0.411; in assay [6], 1.09. Also, the results for the PBM binding z-score in assay [7] and in assay [8] were 0.613 and 0.435, respectively.
As to CCTGCTAAGTCATGGTCAGCTAATCTACAGTATG, the PBM binding z-score in assay [1] was 0.142; in assay [2], 0.135; in assay [3] it was 0.315; in assay [4], 0.518; in assay [5] it was 0.0599; in assay [6], -0.13. Besides, the figures for the PBM binding z-score in assay [7] and in assay [8] were -0.892 and -0.337, respectively.
On to CTTCAAAGTTCAAGGTAACGTAACAGAAAGCAGC, for which the PBM binding z-score in assay [1] was found to be 3.62; in assay [2], 5.19; in assay [3] it was 6.14; in assay [4], 4.34; in assay [5] it was 4.62; in assay [6], 2.96. Moreover, the figures for the PBM binding z-score in assay [7] and in assay [8] were 1.34 and 3.44, respectively.
Turning to GCGACTGGGGCAAAGCAGGTTACAATAAGGTTGG, the PBM binding z-score was 1.15 in assay [1]; 0.682 in assay [2]; 0.779 in assay [3]; -0.0572 in assay [4]; 0.668 in assay [5]; 3.11 in assay [6]. The PBM binding z-score in assay [7] was 0.0569; in assay [8] it was -0.351.
Regarding TGATATAGGTAAAAGGTGAAAGTCGGTGTGGTAA, the PBM binding z-score in assay [1] was 2.03; in assay [2], 1.86; in assay [3], 1.13; in assay [4], -0.0828; in assay [5] it was 2.92; in assay [6], 1.8. Moreover, the values for the PBM binding z-score in assay [7] and in assay [8] were 0.423 and 0.42, respectively.
On to CTAACTAGGTCATCCAGGACAGTGAATACATTGA, for which the PBM binding z-score in assay [1] is 2.94; in assay [2], 4.11; in assay [3] it was 4.62; in assay [4] it was 2.34; in assay [5], 3.07; in assay [6], 3.84. Further, the PBM binding z-score amounted to 2.16 in assay [7] and 2.32 in assay [8].
